From PubChem BioAssay (EPA / NIEHS)
Several values for one entry are separate records, joined by “and”; a condition that tells them apart may be missing. Identical values can stand only once. Some compounds were tested as several samples or in several runs, with calls that do not always agree. Activity calls are given as the source filed them. Rule for the calls: active = hit-call score of the fitted dose curve at least 0.9, where 1 is the maximum; inactive = score below 0.9.

Columns and labels:
[1] = ATG_E_Box_CIS: Attagene CIS-FACTORIAL HepG2 Assay for human Enhancer Box (E-box) (AID 2282936); conditions: HepG2 E-box cis-reporter transcription, actives raise or lower the signal
In short: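 HepG2 cells transiently transfected with multiplexed cis-element reporter units, dosed 24 h; reporter mRNA quantified by RT-PCR, 6-FAM labelling, HpaI digestion and capillary electrophoresis. E-box (USF1) signal fitted bidirectionally vs DMSO.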

[2] = ATG_EGR_CIS: Attagene CIS-FACTORIAL HepG2 Assay for human Early Growth Response 1 (EGR1) (AID 2282938); conditions: HepG2 Attagene CIS-FACTORIAL EGR reporter mRNA; actives raise or lower the signal
In short: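 HepG2 cells transiently transfected with cis-element-driven multiplexed reporter units, dosed for 24 h. EGR1-element reporter mRNA quantified by RT-PCR, 6-FAM labelling, HpaI digestion and capillary electrophoresis; bidirectional fit versus DMSO.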

[3] = ATG_ERE_CIS: Attagene CIS-FACTORIAL HepG2 Assay for Estrogen Response Element (ERE) (AID 2282940); conditions: HepG2 ERE cis-reporter, Attagene RNA transcript; actives raise or lower the signal
In short: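 After 24 h compound treatment, RNA from transfected HepG2 cells was reverse-transcribed, reporter cDNA PCR-amplified, FAM-labelled, HpaI-cut and resolved by capillary electrophoresis. ERE-driven cis reporter transcripts reflect endogenous factors; gain or loss scored against DMSO.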

[4] = biological target: Hepatocyte nuclear factor 3-beta (Homo sapiens) (UniProt Q9Y261); experiment: ATG_FoxA2_CIS: Attagene CIS-FACTORIAL HepG2 Assay for human Forkhead box A2 (FOXA2) (AID 2282942); conditions: HepG2 cis-reporter transcription factor activity, 24 h; actives raise or lower the signal
In short: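 HepG2 transiently transfected with a multiplexed cis-promoter reporter library read endogenous FOXA2 activity. After 24 h compound exposure, reporter mRNA was quantified by RT-PCR, HpaI digestion and capillary electrophoresis. Bidirectional fit against DMSO.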

[5] = ATG_GATA_CIS: Attagene CIS-FACTORIAL HepG2 Assay for human GATA Binding Protein (AID 2282944); conditions: HepG2 GATA cis-element reporter, Attagene multiplex mRNA; actives raise or lower the signal
In short: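 Reporter transcripts from a GATA cis-regulated unit, among multiplexed reporters in transfected HepG2 cells, were measured by RT-PCR with capillary electrophoresis after 24 h dosing. Induction or loss scored relative to DMSO.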

[6] = ATG_GLI_CIS: Attagene CIS-FACTORIAL HepG2 Assay for human Zinc Finger Protein GLI1 (AID 2282945); conditions: HepG2, Attagene cis-factorial reporter mRNA, GLI element; actives raise or lower the signal
In short: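 Transiently transfected HepG2 cells report endogenous transcription factor activity via cis-element-driven reporter units. After 24 h compound exposure, reporter mRNA was measured by RT-PCR with capillary electrophoresis; bidirectional fitting against DMSO baseline.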

[7] = ATG_M_61_CIS: Attagene CIS-FACTORIAL HepG2 Assay for M61 Transcription Factor (Internal Marker) (AID 2282937); conditions: HepG2 Attagene CIS-FACTORIAL M61 internal marker reporter; actives raise or lower the signal
In short: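 HepG2 cells transiently transfected with multiplexed cis-promoter reporter units reporting endogenous transcription factor activity, measured 24 h after dosing. Reporter mRNA quantified by RT-PCR and capillary electrophoresis; bidirectional fit against DMSO baseline.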

[8] = ATG_M_19_CIS: Attagene CIS-FACTORIAL HepG2 Assay for M19 Transcription Factor (Internal Marker) (AID 2282939); conditions: HepG2 Attagene CIS-FACTORIAL M19 internal marker reporter; actives raise or lower the signal
In short: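 Internal marker readout, fitted in both directions against DMSO, from HepG2 cells carrying transfected cis-element reporter constructs; RT-PCR and capillary electrophoresis of reporter mRNA after 24 h exposure.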

[9] = ATG_FoxO_CIS: Attagene CIS-FACTORIAL HepG2 Assay for human Forkhead box O (FoxO) (AID 2282943); conditions: HepG2 Attagene cis-reporter, FoxO element, mRNA; actives raise or lower the signal
In short: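 HepG2 cells transiently transfected with cis-element-driven reporter units report endogenous FoxO activity. After 24 h chemical exposure, reporter mRNA quantified by RT-PCR, fluorescent labeling, HpaI digestion and capillary electrophoresis; bidirectional fit versus DMSO.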

[10] = ATG_Ets_CIS: Attagene CIS-FACTORIAL HepG2 Assay for human Erythroblast Transformation Specific (ETS) (AID 2282941); conditions: HepG2 ETS cis-reporter transcription, actives raise or lower the signal
In short: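 Steps: transfect HepG2 with multiple reporter units; treat compound 24 h; isolate RNA, DNase-treat, reverse-transcribe; PCR-amplify, label with 6-FAM, digest with HpaI; separate by capillary electrophoresis. Activity fitted both directions versus DMSO.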

Measured: AC50

Chain of Hepatocyte nuclear factor 3-beta (Homo sapiens) (Q9Y261 whole entry, looked up): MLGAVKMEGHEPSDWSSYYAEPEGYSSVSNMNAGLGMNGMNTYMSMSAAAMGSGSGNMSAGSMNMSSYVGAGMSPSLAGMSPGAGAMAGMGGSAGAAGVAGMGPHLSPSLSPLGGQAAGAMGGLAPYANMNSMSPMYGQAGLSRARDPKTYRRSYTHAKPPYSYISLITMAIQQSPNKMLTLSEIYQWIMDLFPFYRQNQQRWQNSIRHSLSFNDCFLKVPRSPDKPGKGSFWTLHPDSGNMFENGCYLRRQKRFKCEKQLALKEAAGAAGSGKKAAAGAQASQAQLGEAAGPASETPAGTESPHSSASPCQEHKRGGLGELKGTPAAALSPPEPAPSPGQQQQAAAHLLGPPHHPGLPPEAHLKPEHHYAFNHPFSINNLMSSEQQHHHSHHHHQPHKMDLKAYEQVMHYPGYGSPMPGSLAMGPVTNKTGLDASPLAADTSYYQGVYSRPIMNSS

CSc1ccc(Oc2ccc(S(N)(=O)=O)cc2CN(C)C)cc1C
inactive: [1] | [2] | [3] | [4] | [5] | [6]

O=Cc1ccccc1C=O
not listed: [1] | [10]
inactive: all other assays above

CCCCC(CC)COC(=O)CCCCCCCC(=O)OCC(CC)CCCC (stereo not drawn)
not listed: [3] | [7] | [10]
inactive: all other assays above

CCN(CC)CCOc1ccc(C(=C(Cl)c2ccccc2)c2ccccc2)cc1
inactive: [7] | [2] | [8] | [10] | [4] | [9] | [5] | [6]
active: [2] 6.34 µM | [5] 17.6 µM | [6] 9.35 µM

CC1(C)C(=O)NC(=O)N1CO
active: [3] 158 µM
not listed: [7] | [9] | [10]
inactive: all other assays above

OCC(CO)n1cnc(-c2ccc(F)cc2)c1-c1ccnc(Oc2ccccc2)n1
not listed: [1] | [9] | [10]
inactive: all other assays above

CCc1cc(C2=C(C(=O)O)N(c3ccccc3C(F)(F)F)S(=O)(=O)c3ccccc32)cc2c1OCO2
not listed: [1] | [3] | [9]
inactive: all other assays above

CCCCCCCCCCCCCCCCO
not listed: [1]
inactive: all other assays above

CC(N)=O
inactive: [1] | [2] | [10] | [4] | [5] | [6]

CN(C)CCCN1c2ccccc2Sc2ccc(Cl)cc21
active: [2] 13.2 µM
inactive: [1] | [4] | [9] | [5] | [6]

CC(C)(C)c1ccccc1
not listed: [3] | [7] | [10]
inactive: all other assays above

O=C1NC(=O)C(c2ccccc2)(c2ccccc2)N1
not listed: [3] | [7] | [10]
inactive: all other assays above

c1ccc2occc2c1
not listed: [7] | [8] | [9]
inactive: all other assays above

CC(=O)O[C@]1(C(C)=O)CC[C@H]2[C@@H]3C=C(Cl)C4=CC(=O)[C@@H]5C[C@@H]5[C@]4(C)[C@H]3CC[C@@]21C
active: [2] 27.9 µM and 40.3 µM and 100 µM | [5] 174 µM and 48.9 µM | [6] 100 µM and 145 µM
inactive: [7] | [2] | [10] | [4] | [5] | [6]

CC(=O)CC(c1ccccc1)c1c(O)c2ccccc2oc1=O (stereo not drawn)
not listed: [1] | [3] | [9]
inactive: all other assays above

Cc1cc(SC2=C(O)C[C@@](CCc3ccc(N)cc3)(C(C)C)OC2=O)c(C(C)(C)C)cc1CO
not listed: [3] | [7]
inactive: all other assays above

CC(C)c1cccc(C(C)C)c1NC(=O)NS(=O)(=O)c1cc(C(C)(C)O)co1
inactive: [1] | [2] | [10] | [4] | [5] | [6]

Cc1c(C)c2c(c(C)c1O)CCC(C)(COc1ccc(CC3SC(=O)NC3=O)cc1)O2 (stereo not drawn)
active: [3] 0.221 µM
not listed: [7] | [8]
inactive: all other assays above

O=[Si]=O
inactive: [2] | [3] | [10] | [4] | [5] | [6]

O=C(O)c1[nH]n(-c2ccc(S(=O)(=O)O)cc2)c(=O)c1N=Nc1ccc(S(=O)(=O)O)cc1
not listed: [1] | [7]
inactive: all other assays above

CC(C)NCC(O)c1ccc(O)c(O)c1 (stereo not drawn)
not listed: [1] | [3] | [10]
inactive: all other assays above

Cc1occc(=O)c1O
not listed: [1] | [3] | [9]
inactive: all other assays above

CN(C)C(=O)NC1(c2ccccc2)CCN(CC[C@@]2(c3ccc(F)c(F)c3)CN(C(=O)c3ccccc3)CCO2)CC1
inactive: [2] | [8] | [4] | [5] | [6]

O=C1O[C@H]([C@H](O)CO)C(O)=C1O
inactive: [7] | [2] | [10] | [4] | [5] | [6]

CC(COCC(C)OC(=O)c1ccccc1)OC(=O)c1ccccc1 (stereo not drawn)
inactive: [2] | [8] | [4] | [9] | [5] | [6]

C/C=C/c1ccc(OC)cc1
inactive: [2] | [8] | [10] | [4] | [5] | [6]

COC(=O)CCCC(=O)OC
inactive: [7] | [2] | [4] | [9] | [5] | [6]

CCCCC(CC)COP(=O)(OCC(CC)CCCC)OCC(CC)CCCC (stereo not drawn)
inactive: [2] | [10] | [4] | [9] | [5] | [6]

N[C@@H](Cc1c[nH]c2ccccc12)C(=O)O
inactive: [7] | [2] | [10] | [4] | [5] | [6]

O=C(O)CN(CC(=O)O)CC(=O)O
not listed: [1] | [7]
inactive: all other assays above

Cn1cnc2c1c(=O)[nH]c(=O)n2C
inactive: [7] | [2] | [8] | [4] | [5] | [6]

CC(=O)O
inactive: [2] | [4] | [5] | [6]

CC1=C(C)S(=O)(=O)CCS1(=O)=O
inactive: [2] | [3] | [4] | [5] | [6]

COC(=O)CCC(=O)OC
not listed: [1] | [7]
inactive: all other assays above

CCCCCCCCCCCCCCOS(=O)(=O)O
not listed: [1] | [7] | [8]
inactive: all other assays above

CO[C@@H]1COCC[C@@H]1N[C@@H]1CC[C@@](C(=O)N2CCc3ncc(C(F)(F)F)cc3C2)(C(C)C)C1
inactive: [7] | [2] | [4] | [5] | [6]

C/C=C/C=C/C(=O)O
inactive: [2] | [4] | [9] | [5] | [6]

S=c1[nH]c2ccccc2s1
inactive: [2] | [10] | [4] | [9] | [5] | [6]

Cc1cn([C@H]2C=C[C@@H](CO)O2)c(=O)[nH]c1=O
not listed: [1] | [3] | [7]
inactive: all other assays above

Oc1ccc(O)cc1
inactive: [2] | [4] | [9] | [5] | [6]
active: [3] 35.6 µM

NC1CCCCC1
not listed: [1] | [7] | [9]
inactive: all other assays above

COc1ccc(OC(F)(F)F)cc1CN[C@H]1CCCN[C@H]1c1ccccc1
not listed: [1] | [8] | [9]
inactive: all other assays above

CC(=O)OC1CC(C)OC(C)O1 (stereo not drawn)
inactive: [7] | [2] | [4] | [9] | [5] | [6]

Cc1cc(Cc2ccc(N)c(C)c2)ccc1N
inactive: [7] | [2] | [8] | [4] | [5] | [6]

CCCCCCC(C=O)=Cc1ccccc1
inactive: [7] | [2] | [8] | [4] | [5] | [6]

CC(C)OC(=O)C(C)(C)Oc1ccc(C(=O)c2ccc(Cl)cc2)cc1
inactive: [7] | [10] | [4] | [5] | [6]
active: [2] 38.4 µM | [3] 27.7 µM

NC=O
inactive: [2] | [8] | [4] | [5] | [6]
